eIF4H FP inh: inhibitors of RNA binding by human eIF4H. Q15056. eIF4H fluorescence polarization binding assay. inhibition, % at 35 µM. 0.94% of 290,000 active;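 note: calls also rest on retests at 20 µM and on dose response follow-up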
AI-2 QS modul: modulates the Vibrio harveyi AI-2 quorum sensing system; activity change, % at 7.5 µM; 0.4% of 300,000 active; Vibrio harveyi JMH597 AI-2 luminescence/OD600 ratio, 9 h; active compounds read low; strain lacks LuxN and CqsS sensors; 0 = neutral-control median; AID 2094; in the data active = activity change below about -75%, passing the limit was not always enough; inconclusive = no clear call, values can overlap the other calls;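 note: luminescence divided by OD600 gain over 9 h not by final OD600 alone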
PABP FP inh: blocks human PABP binding to poly(A) RNA; P11940; fluorescence polarization; calls only at 35 µM; 1% of 290,000 active;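 note: calls also rest on retests at 20 µM and on dose response follow-up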
ABCB6 inh MLPCN: inhibitors of human ABC transporter ABCB6. Q9NP58. K562-ABCB6 porphyrin accumulation, flow cytometry, 1 h; active compounds read low. fluorescence ratio to DMSO, % at 10 µM. 0.19% of 360,000 active;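 active = fluorescence ratio to DMSO below 75%, the collection mean minus 3 SD; inconclusive = too few cells collected in the well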;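 note: signal is porphyrin accumulated inside mitochondria; 100% equals median channel fluorescence of DMSO control wells; lower ratio means ABCB6 inhibition with less porphyrin fluorescence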
PHOSPHO1 inh: inhibitors of human PHOSPHO1 phosphatase. Q8TCT1. recombinant PHOSPHO1, absorbance phosphatase assay. inhibition, % at 13.3 µM. 1.1% of 290,000 active. AID 1565; in the data active = inhibition above about 60%
MLLE-PAM2 inh: blocks PAM2 peptide binding to the PABP1 MLLE domain; P11940; GST-MLLE / FITC-PAM2 fluorescence polarization; inhibition, % at 20 µM; 0.36% of 360,000 active; in the data active = inhibition above about 35%, passing the limit was not always enough;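 note: plate controls were DMSO wells with GST-MLLE for no effect and wells lacking GST-MLLE protein for full effect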
* marks the source's active call; other numbers are inactive results; i = inactive; ? = inconclusive; . = not tested or not shown; + = active, no number. Shown are actives, neighbours in structure and some others; about 2.6% of the full set was active somewhere. Unless noted, the rule behind the calls is not given here.

SMILES	eIF4H FP inh	AI-2 QS modul	PABP FP inh	ABCB6 inh MLPCN	PHOSPHO1 inh	MLLE-PAM2 inh
Cc1ccc(NC(=O)C/C(N)=N/O)cc1C	-8	17	i	98	69*	-68
Cc1nnc(SCC(=O)Nc2ccc3c(c2)OCO3)n(N)c1=O	+	30	+	100	28	14
COc1ccc(NC(=O)Cc2cccs2)c(OC)c1	2	29	i	100	-33	-10
COC(=O)[C@]12CCCCC=C1N(Cc1ccc(Cl)cc1Cl)C(=O)[C@H](CC(=O)N1CCN(C(=O)c3ccco3)CC1)C2	.	.	.	99	.	.
O=C(CN(c1ccccc1)S(=O)(=O)c1ccccc1)NCCSCc1ccco1	81*	6	i	95	72*	14
CC(=O)Nc1ccc2c(CSc3nncs3)cc(=O)oc2c1	-2	30	i	97	5	-3
CCOC(=O)[C@]12CCC=C1N(Cc1ccco1)C(=O)[C@H](CC(=O)NCCCCc1ccccc1)C2	.	.	.	94	.	.
CCCCn1nnnc1C1(C)CCC(=O)N1C1CC1 (stereo not given)	.	.	.	101	.	.
Cc1ccc2c(c1)sc(C)[n+]2CCCS(=O)(=O)[O-]	1	6	i	96	-24	48*
COc1ccc(NC(C)=[N+](C)CCNS(=O)(=O)c2ccc(Cl)cc2)cc1	-16	1	+	90	-23	-49
O=c1c2c([N+](=O)[O-])cc([N+](=O)[O-])cc2nc2ccccn12	82*	.	+	103	14	-4
Cc1ccc(NC(=O)CN2C(=O)NC3(CCc4ccccc43)C2=O)cc1 (stereo not given)	-6	-90*	i	96	19	-3
CCc1ccc(NC(=O)C(=O)N/N=C(\C)CC(=O)Nc2ccccn2)cc1	98	14	+	95	-8	16
COCC(C)n1c(C)cc(C(=O)CSc2nnc(Nc3ccccc3F)s2)c1C (stereo not given)	0	15	i	91	80*	-42
CC(=O)c1cccc(NC(=O)CCC(=O)c2ccc(F)cc2)c1	4	-6	i	95	14	-8
CCOC(=O)[C@]12CCC=C1N(Cc1ccc(Cl)cc1Cl)C(=O)[C@H](CC(=O)NCc1ccc(C)o1)C2	.	.	.	97	.	.
CC(=O)[C@H]1[C@@H]2C(=O)N(c3cccc(Cl)c3)C(=O)[C@@H]2[C@H]2c3ccccc3C=CN21	62	44	+	97	7	23
Cc1ccc(CSCCNC(=O)c2ccc(C)cc2)cc1	-1	27	i	90	62*	2
CCN(CC)C(=O)c1ccc(Cc2cn(C)c3ccccc23)nc1	.	.	.	97	.	6
Cc1nc([N+](=O)[O-])c(C(=O)OCc2ccccc2C#N)n1C	+	33	+	106	12	-6
CC(=O)NCCNc1nc(NCC2CC2)nc2cc(-c3ccccc3)sc12	.	.	.	90	.	7
CCCCNS(=O)(=O)c1ccc(NC(=O)Cc2ccc(OC)cc2)cc1	-2	-96*	i	96	23	3
CCN(CC)C(=O)c1cccc(-c2csc(C(O)c3cccc(OC)c3)n2)c1 (stereo not given)	.	.	.	85	.	2
Cc1ccc2nc(C)c(C(=O)N/N=C/c3ccco3)cc2c1	10	24	i	97	-11	2
CCOC(=O)C(NC(=O)Nc1ccc(F)cc1)(OCC)C(F)(F)F (stereo not given)	-4	15	i	88	-12	-6
SMILES	eIF4H FP inh	AI-2 QS modul	PABP FP inh	ABCB6 inh MLPCN	PHOSPHO1 inh	MLLE-PAM2 inh
CCCn1cnc2c(N)c(C)c(C)cc21	-6	14	i	102	73*	-7
Cc1ccccc1OCC(=O)Nc1ccccc1NC(=O)c1ccco1	-2	4	i	91	15	7
Cc1nnc(SCC(=O)c2cc(C)n(-c3ccc4c(c3)OCO4)c2C)s1	24	24	i	101	92*	22
N=c1ccccn1CC(O)COc1ccccc1 (stereo not given)	?	34	?	99	-21	-3
Cc1ccccc1NC(=S)Nn1cnnc1	-8	22	i	97	9	14
Cc1csc(NC(=O)CSc2ncnc3ccccc23)n1	-3	-29	i	94	63*	3
CC(C)C[C@H]1CN([C@@H](CC(C)C)CN2CCCC2CN2C(=S)NC[C@@H]2Cc2ccccc2)C(=S)N1CCc1ccccc1 (stereo not given in full)	.	.	.	93	.	.
NN1C(=O)/C(=C2/Sc3ccccc3N2CCCS(=O)(=O)O)SC1=S	8	19	i	101	.	11
